# Reference: PubChem BioAssay AID2501 (Southern Research Specialized Biocontainment Screening …, 2010)
# Out of some 2,200 compounds screened, about 1,200 (55%) were called active. So high a share suggests a set chosen from earlier hits. The list shows a part of the results. Values without a mark were called inactive. Cut-off not given; nearly all actives show IC50 up to about 92 µM.
# Experiment: counter assay for TAg ATPase ADP read-out – biochemical, ADP-Hunter, fluorescence, counter-screen (AID 2501);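 further: purified T antigen ATPase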;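 on inhibition: 0% = enzyme with vehicle and 100% = reference inhibitor wells; higher means more inhibition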
# Conditions: series mostly up to 100 µM; inhibition: at the top concentration
SMILES,inhibition,IC50
CCC(C)(C)n1nnnc1C(c1ccc2ncccc2c1)N1CCN(c2ccc(O)cc2)CC1 (stereo not drawn),,5.17 µM (active)
Cc1cc(C)c(S(=O)(=O)Nc2cc(SCC(=O)O)c(O)c3ccccc23)cc1C,-494%,
C=CCn1c(SCC(=O)NCC2CCCO2)nc2scc(-c3ccco3)c2c1=O (stereo not drawn),2.43%,
CCNc1ccc(Br)cc(C(=O)/C=C/c2ccc(Cl)cc2Cl)c1=O,-54.5%,
Cc1coc2c(O)cc3c(c12)OC1(N2CCCCC2)C(=O)NCCCC31 (stereo not drawn),-156%,
O=C1CCCC(O)=C1N=Nc1ccc(C(=O)O)cc1,-21.8%,
COc1cc(/C=N/NC(=O)c2ccc(Cn3cc([N+](=O)[O-])cn3)o2)cc(Br)c1O,,8.55 µM (active)
Oc1ccc(Nc2nc(NCC3CCCO3)c3ccccc3n2)cc1 (stereo not drawn),,5.81 µM (active)
COc1ccc(C2CC(=O)N3CN(c4ccccc4F)CSC3=C2C#N)cc1OC (stereo not drawn),27.1%,
O=[N+]([O-])c1ccc(N2CCN(c3ccc(O)cc3)CC2)cn1,,5.49 µM (active)
CCCCOC(=O)Nc1ccc(N(C)C)cc1,,4.65 µM (active)
CCOC(=O)/C=C/C(=O)OCC(=O)NCc1ccccc1,-8.77%,
COCC(C)NC(=O)c1cccc([N+](=O)[O-])c1 (stereo not drawn),-5.06%,
CCOC(=O)C1(CCc2ccccc2)CCN(C(=O)CCc2cnn(C)c2)CC1,-29.5%,
COCCCNC(=S)N/N=C/c1ccc(O)cc1,,1.83 µM (active)
O=C(CCN1C(=O)/C(=C\C=C\c2ccccc2)SC1=S)Nc1ccc(C(=O)O)cc1,-19.9%,
COc1ccc(/C=N/Nc2nc(N3CCCC3)nc(N3CCCC3)n2)cc1O,,3.91 µM (active)
C#CCOCCOCCOCCNc1nc(N2CCN(C(=O)CCCCCCCCCCNC(=O)[C@H](CCCN=C(N)N)n3cc(C[C@@H](C)CC)nn3)CC2)nc(N2CCN(C(=O)CCCCCCCCCCNC(=O)[C@@H]([C@H](C)CC)n3cc(CCCCCN)nn3)CC2)n1,9.93%,
CC(O)CCc1ccc(O)cc1 (stereo not drawn),,8.46 µM (active)
COc1ccc(NC2CCCN(C(=O)c3ccc(OC)o3)C2)cc1 (stereo not drawn),,10.4 µM (active)
Cc1cccn2c(CN(C)CCC3CCCCO3)c(C(=O)N3CCCCC3)nc12 (stereo not drawn),20.9% [at 50 µM],
CCN(CC)c1ccc(NC(=O)CSc2nnc(N)s2)cc1C,,8.65 µM (active)
CN1\C(=C/C=C/C=C/C=[N+](C)C)C(C)(C)c2ccccc21,,12.3 µM (active)
CCOc1cc(/C=C2\NC(=S)N(c3c(C)n(C)n(-c4ccccc4)c3=O)C2=O)ccc1O,,3.07 µM (active)
O=C(O)c1ccccc1-c1c2cc(I)c(=O)c(I)c-2oc2c(I)c(O)c(I)cc12,-1.2%,
Cc1cccc(N=Nc2c(C)[nH]n(-c3ccccc3)c2=O)c1,3.15%,

SMILES,inhibition,IC50
Cc1cc(NS(=O)(=O)c2ccc(NC(=O)Nc3ccc4c(c3)OCO4)cc2)no1,-12.7%,
CC(C)CN(C)C(=O)CCc1nnc(Cc2cccc(C(F)(F)F)c2)o1,29.4% [at 50 µM],
COc1ccc(C2=CC3=C(Br)C(=O)C(C)(OC(=O)c4cccs4)C(=O)C3=CO2)cc1 (stereo not drawn),20.1%,
CC1(C)C(/C=C/C=C/C=C/C=C2\N(CCCCS(=O)(=O)O)c3ccc4ccccc4c3C2(C)C)=[N+](CCCCS(=O)(=O)[O-])c2ccc3ccccc3c21,,10.5 µM (active)
O=Nc1c(-c2cccc([N+](=O)[O-])c2)nc2ncccn12,-14.4%,
CN(C)c1ccc(NC(N)=S)cc1,,3.1 µM (active)
N#Cc1c(N2CCCCC2)nc(N)c2c(N)nc(SCC(=O)O)cc12,-21.9%,
O=C(CCOc1ccccc1)N1CCN(c2ccc(O)cc2)CC1,,3.56 µM (active)
CCOc1cc(C(c2c(C)[nH][nH]c2=O)c2c(C)[nH][nH]c2=O)ccc1OC(=O)c1cccc([N+](=O)[O-])c1,,28.9 µM (active)
NC1=NC(=O)/C(=C\c2ccco2)S1,-29.7%,
O=C1OC2(c3ccccc31)c1cc(I)c(O)c(I)c1Oc1c2cc(I)c(O)c1I,-22.2%,
CCc1ccccc1N1CSC2=C(C#N)C(c3ccccc3F)CC(=O)N2C1 (stereo not drawn),15.7%,
CCOc1ccccc1NC(=O)NC(C)c1ccncc1 (stereo not drawn),14.3%,
CN=c1scc(C)n1/N=C/c1cc(Br)c(O)c(OC)c1,,5.68 µM (active)
CCN(CC)S(=O)(=O)c1ccc(OC)c(NC(=S)Nc2cccc(C)c2)c1,-0.28%,
CC1CCCN(Cc2nc(Cc3ccccc3Cl)no2)C1 (stereo not drawn),-5.63%,
COc1cc(CNc2ccc3c(c2)OCCO3)ccc1OCC(N)=O,,3.27 µM (active)
Cc1ccc(CNc2ccc3c(c2)ncn3C(C)C)cc1,,12.7 µM (active)
CCOC(=O)c1c(C)c(C(=O)Nc2ccc(N(C)C)cc2)c(C)n1CC,,10.6 µM (active)
O=C1CCCC/C1=C\Nc1ccc(O)cc1,,4.32 µM (active)
COc1c2ccoc2nc2c(OC)c(O)ccc12,,11.5 µM (active)
C=CCN1C(=O)/C(=C\C(C)=C\c2ccccc2)SC1=S,-42.1%,
COc1cc(/C=N\NC(=O)C2CC3C=CC2C3)ccc1O (stereo not drawn),,7.58 µM (active)
O=C1CCCCN1CCC(=O)N1CCCC(Nc2ccccc2)C1 (stereo not drawn),-15.5%,
COc1cc(C#CC#CCN2CCCCC2)ccc1O,,5.76 µM (active)
O=c1c2c(-c3ccco3)csc2nc(SCc2cn3cccnc3n2)n1-c1ccccc1,-21.5%,

SMILES,inhibition,IC50
CCOc1cc(/C=N/Nc2nc(C)cc(=O)[nH]2)ccc1O,,2.82 µM (active)
C/C(Cl)=C\Cn1c(N2CCCC2)nc2c1c(=O)[nH]c(=O)n2C,12.8%,
Nc1c(O)cccc1C(=O)O,,7.18 µM (active)
CC(=O)N1CCN(c2ccc(NCc3ccc(C)s3)cc2)CC1,,3.62 µM (active)
Cc1ccc2c(c1)C(c1ccccc1)N(C(=O)c1ccc(S(=O)(=O)N3CCOCC3)cc1)CC(=O)N2 (stereo not drawn),-15.6%,
N#Cc1c(-c2ccco2)c2c([nH]c1=S)CCCC2,,95.5 µM (active)
COc1cc(-c2csc(C)n2)ccc1O,,3.58 µM (active)
O=C(NN1C(=O)/C(=C/C=C/c2ccco2)SC1=S)c1ccccc1O,-28.5%,
O=C(O)c1cc(-c2ccco2)nc2cc3ccccc3cc12,8.1%,
CCCNC(=O)c1ccc(CNc2c(N3CCC(C(=O)OCC)CC3)c(=O)c2=O)cc1,-20.8%,
NNC(=O)c1ccc(CN2CCCCC2)o1,2.18% [at 50 µM],
Oc1ccc(Nc2nc(N3CCCC3)c3ccccc3n2)cc1,,4.06 µM (active)
Cc1ccc(N2CSC3=C(C#N)C(c4cccs4)CC(=O)N3C2)cc1 (stereo not drawn),,23.6 µM (active)
CCOc1ccc(N2CSC3=C(C#N)C(c4ccco4)CC(=O)N3C2)cc1 (stereo not drawn),,10.4 µM (active)
CCCc1cc(C(N)=O)c(NC(=O)c2ccoc2C)s1,15.3%,
O=c1[nH]c2cc3c(cc2cc1C(c1nnnn1CC1CCCO1)N1CCCCCC1)OCCO3 (stereo not drawn),-71.6%,
Nc1ccc(-c2nc3c(Cl)c(N)ccc3[nH]2)cc1,,3.24 µM (active)
CC(=O)Nc1ccccc1O,,2.63 µM (active)
CCN(c1ccc(NC(=O)CN2C(=O)NC3(CCOc4ccccc43)C2=O)cc1)C(C)C (stereo not drawn),,11.1 µM (active)
COc1cc(CNc2ccc(N3CCCCC3)cc2)ccc1OCC(=O)NC(C)(C)C,,4.51 µM (active)
N=C1/C(=C\c2ccc(Br)o2)C(=O)N=C2SC(CC(=O)N3CCCCC3)=NN12,0.15%,
Oc1cc2c(cc1O)C1c3ccc(O)c(O)c3OCC1(O)C2 (stereo not drawn),-253%,
O=[N+]([O-])/C=C\c1ccc(N2CCOCC2)cc1,-8.52%,
Cc1cc([N+](=O)[O-])nn1CC(=O)NCc1ccccc1,-19.7%,
FC(F)(F)C1CCCN(c2nsc3ccccc23)C1 (stereo not drawn),23.6%,
CC(=O)Oc1cc(O)c2c(=O)c(OC(C)=O)c(-c3ccc(OC(C)=O)c(OC(C)=O)c3)oc2c1,,16.6 µM (active)

SMILES,inhibition,IC50
CCN=c1scc(C)n1/N=C/c1cc(Br)c(O)c(OC)c1,,14.6 µM (active)
C=C(C)C(=O)O[C@H]1C/C(C)=C\C(=O)/C=C(\C)[C@H](O)[C@@H]2OC(=O)C(=C)[C@@H]21,-21.3%,
O=C(COc1ccc2ccccc2c1)Nc1ccc(Cc2ccncc2)cc1,-35.1%,
OC[C@H]1O[C@@H](Oc2cc(O)cc(/C=C/c3ccc(O)cc3)c2)[C@H](O)[C@@H](O)[C@@H]1O,,7.7 µM (active)
COc1cc(/C=C(\C#N)C(=O)N2CCc3ccccc32)ccc1O,,2.3 µM (active)
CNc1nc(C)nc(-n2nc(C)cc2C)n1,15.3%,
COc1ccc2nc(COC(=O)c3cccs3)c(C(C)=O)[n+]([O-])c2c1,15%,
Cc1[nH][nH]c(=O)c1C(c1ccc(-c2cccc(Cl)c2)o1)c1c(C)[nH][nH]c1=O,-31.4%,
O=C1CSC(=S)N1/N=C/c1ccc(O)c([N+](=O)[O-])c1,6.19% [at 50 µM],
O=C(CCCN1C(=O)/C(=C\c2ccco2)SC1=S)Nc1ccc(O)cc1C(=O)O,18%,
CC1CCCN(c2ccc(N)cc2C(N)=O)C1 (stereo not drawn),,3.15 µM (active)
O=c1c(OC2OC(CO)C(O)C(O)C2O)c(-c2ccc(O)c(O)c2)oc2cc(O)cc(O)c12 (stereo not drawn),,6.33 µM (active)
Cc1cc(/C=N/Nc2ccc([N+](=O)[O-])cn2)c(C)n1-c1ccc(C(=O)O)cc1,-1.71%,
CCCCN1C(=O)/C(=C(/C#N)C(N)=O)c2ccccc21,8.13%,
O=C(CSc1n[nH]c(-c2ccccc2)n1)c1ccc(O)c(O)c1,,10 µM (active)
O=C(Cc1nnc(NC(=O)c2ccccc2)s1)N/N=C\c1ccc(O)c(O)c1,,1.55 µM (active)
CC(=O)Oc1c(/C=C(\C#N)C(N)=O)[nH]c2ccccc12,,27.2 µM (active)
OC1CCN(C(=S)Nc2ccc(Nc3ccccc3)cc2)CC1,,2.9 µM (active)
Oc1ccc(-c2nc3ncccn3c2Nc2ccc3c(c2)OCO3)cc1,,5.13 µM (active)
CCN(CC)c1ccc(NC(=O)c2cccnc2)cc1,,8.35 µM (active)
CCn1c(SCC(=O)N/N=C/c2ccc(O)c(OC)c2)nc2ccccc21,,6.63 µM (active)
O=C(O)c1cc(-c2ccco2)nc2ccc(Br)cc12,13.5%,
COc1cc(/C=C2\C(=O)ON=C2c2ccc(Cl)cc2)ccc1O,,18.5 µM (active)
O=C(Nc1ccc(O)cc1)c1ccc2c(c1)C(=O)N(Cc1ccco1)C2=O,,8.35 µM (active)
O=c1[nH]c2ccc(NCc3ccc(F)cc3)cc2[nH]1,,5.43 µM (active)
